The numbers were not newly measured in PubChem BioAssay AID977608, which cites them from elsewhere.

The structures appear in SMILES notation. About 4,300 (100%) of roughly 4,300 compounds were called active. No cut-off is given here; in the data, nearly all actives have IC50 up to about 1400 µM. The set was probably picked from earlier hits. This is one part of the list. Positions of bridges follow the written chain, without caps; N, C: chain ends. Bridge positions count the residues as written; N and C are the ends. Non-standard residues stand in square brackets, D forms with d. Square brackets hold non-standard residues; d marks the D form. Residues, ends and D or L forms follow the SMILES beside them. Peptide text beside a SMILES is read from it. *: point of attachment. Phe(3,5-F2) = N[C@@H](Cc1cc(F)cc(F)c1)C(=O)O; Orn(CH(NH2)2) = NC(N)NCCC[C@H](N)C(=O)O; Pip(4S-Me) = C[C@H]1CCN[C@H](C(=O)O)C1; β3hR = N=C(N)NCCC[C@H](N)CC(=O)O; β3hE = N[C@@H](CCC(=O)O)CC(=O)O; β3hQ = NC(=O)CC[C@H](N)CC(=O)O; X1 = CC[C@H](C)C/C=C/C(=O)*; β3hD = NC(CC(=O)O)CC(=O)O; β3hA = C[C@H](N)CC(=O)O

The data set is described as follows: protein-ligand inhibition affinities from structures – PDB-derived complexes (AID 977608).

Turning to `CO[C@H]1CCO[C@@]2(C)Oc3c(C)c(=O)c4c(O)c(c5oc6cccc(OCCCCN7CCN(CCn8ccnc8)CC7)c6nc5c4c3C2=O)NC(=O)[C@H](C)CCC[C@H](C)[C@H](O)[C@@H](C)[C@@H](O)[C@@H](C)[C@H](OC(C)=O)[C@@H]1C`, under “literature IC50, protein: DNA-directed RNA polymerase subunit alpha, PDB entry 4kn7”, the IC50 (in general, the concentration at which inhibition is half-maximal) is 0.024 µM (active).
In the case of `CC[C@H](C)[C@H](NC(=O)C[C@H](CCC(=O)O)NC(=O)[C@H](CCC(=O)O)NC(=O)[C@H](C)N)C(=O)NCC(=O)N[C@@H](C)C(=O)N[C@@H](CCC(N)=O)CC(=O)N[C@@H](CC(C)C)C(=O)N[C@@H](CCCN=C(N)N)C(=O)N[C@@H](CCCN=C(N)N)CC(=O)N[C@@H](CCSC)C(=O)N[C@@H](C)C(=O)N[C@@H](CC(=O)O)C(=O)N[C@@H](CC(=O)O)CC(=O)N[C@@H](CC(C)C)C(=O)N[C@@H](CC(N)=O)C(=O)N[C@@H](C)CC(=O)N[C@@H](CCC(N)=O)C(=O)N[C@@H](Cc1ccc(O)cc1)C(=O)O` (H-AE[β3hE]IGA[β3hQ]LR[β3hR]MAD[β3hD]LN[β3hA]QY-OH), the IC50 (literature IC50, protein: fusion protein of mouse and human Mcl-1, PDB entry 4bpi) is 0.67 µM (active).
For `CC[C@H](C)[C@H](NC(=O)[C@H](C)N)C(=O)N[C@H](C)C(=O)N[C@@H](C)C(=O)N[C@@H](CCC(N)=O)CC(=O)N[C@@H](CC(C)C)C(=O)N[C@@H](CCCN=C(N)N)C(=O)N[C@@H](CCCN=C(N)N)CC(=O)N[C@@H](CCSC)C(=O)N[C@@H](C)C(=O)N[C@@H](CC(=O)O)C(=O)N[C@@H](CC(=O)O)CC(=O)N[C@@H](CC(C)C)C(=O)N[C@@H](CC(N)=O)C(=O)N[C@@H](C)CC(=O)N[C@@H](CCC(N)=O)C(=O)N[C@@H](Cc1ccc(O)cc1)C(=O)N[C@@H](CCC(=O)O)C(N)=O`, under “literature IC50, protein: fusion protein of mouse and human Mcl-1, PDB entry 4bpj”, the IC50 is 1 µM (active).
Take `Nc1ncc2c(n1)-c1c([nH]c3ccc(Br)cc13)CCC2`: the IC50 (literature IC50, protein: Mitogen-activated protein kinase kinase kinase 14, PDB entry 4idt) is 0.1 µM (active).
On to `N#CNC(=NCCCCCCOc1ccc(Cl)cc1)Nc1ccncc1`, for which the IC50 (literature IC50, protein: Human Nicotinamide Phosphoribosyltransferase, PDB entry 4o12) is 0.002 µM (active).
Regarding `CCOc1ccc(C(=O)Nc2ccc(F)c([C@@]3(C)NC(N)OCC3(F)F)c2)nc1` (stereo not given in full), the IC50 reads like this: (literature IC50, protein: BETA-SECRETASE 2, PDB entry 3zlq) 0.904 µM (active); (literature IC50, protein: Beta-secretase 1, PDB entry 4j0t) 0.184 µM (active).
Regarding `CCOP(=O)(COc1ccc(CCc2cnc3c(c2)C(=O)N(C)c2cccnc2N3CC)cc1)OCC`, the IC50 (literature IC50, protein: Reverse transcriptase, PDB entry 4i7f) was 0.1 µM (active).
With `O=C(COc1ccccc1[P+](O)(O)O)Nc1cccc(Cl)c1Cl`, under “literature IC50, protein: 14-3-3 protein sigma, PDB entry 4dhu”, the IC50 is 5 µM (active).
For the compound `O=C(COc1ccccc1[P+](O)(O)O)Nc1ccccc1C(F)(F)F`, the IC50 (literature IC50, protein: 14-3-3 protein sigma, PDB entry 3t0l) was 30 µM (active).
Consider `O=C(COc1ccccc1[P+](O)(O)O)Nc1ccccc1Cl`, for which the IC50 (literature IC50, protein: 14-3-3 protein sigma, PDB entry 4dhr) is 27 µM (active).
In the case of `O=C(COc1ccccc1[P+](O)(O)O)Nc1cc(C(F)(F)F)ccc1Cl`, the IC50 (literature IC50, protein: 14-3-3 protein sigma, PDB entry 4dhp) was 36 µM (active).
For `N#Cc1c(F)cc(O)cc1SCCS(O)(O)O`, the IC50 (literature IC50, protein: M-phase inducer phosphatase 2 CDC25B, PDB entry 4wh9) is 1000 µM (active).
With `COc1cc2cc(c1)NC(=O)/C(C)=C/CC[C@H](OC(N)=O)[C@@H](OC(N)=O)/C(C)=C/[C@H](C)[C@@H](OC)[C@@H](OC)COC2`, the IC50 (literature IC50, protein: Heat shock protein HSP 90-alpha, PDB entry 4jql) was 1 µM (active).
As for `CC[C@H](C)[C@@H]1NC(=O)[C@H](CC(=O)O)NC(=O)[C@@H](NC(=O)[C@H](CCC(=O)O)NC(=O)[C@H](CC(N)=O)NC(=O)CNC(=O)CN)CSSC[C@@H](C(=O)N[C@@H](Cc2ccccc2)C(=O)N[C@@H](CCC(=O)O)C(=O)N[C@@H](CCCNC(N)N)C(=O)N[C@@H](CC(C)C)C(=O)O)NC(=O)[C@H](CCC(=O)O)NC(=O)[C@H](Cc2c[nH]c3ccccc23)NC(=O)[C@H](CCC(=O)O)NC(=O)[C@H](Cc2c[nH]c3ccccc23)NC(=O)[C@H](CCSC)NC(=O)[C@H](CCCNC(N)N)NC(=O)[C@H](C)NC1=O` (H-GGNECDIA[Orn(CH(NH2)2)]MWEWECFE[Orn(CH(NH2)2)]L-OH; disulfide 5-15), the IC50 (literature IC50, protein: Vascular endothelial growth factor(VEGF), PDB entry 1kat) is 1 µM (active).
For `CSCC[C@H](NC(=O)[C@@H]1CSSC[C@H](NC(=O)[C@H](CC(N)=O)NC(=O)[C@@H](N)CCCNC(N)N)C(=O)N[C@@H](Cc2ccccc2)C(=O)N[C@@H](CCC(=O)O)C(=O)N[C@@H](CO)C(=O)N[C@@H](C(C)C)C(=O)N[C@@H](C)C(=O)N[C@@H](C)C(=O)N[C@@H](CC(C)C)C(=O)N[C@@H](CCCNC(N)N)C(=O)N[C@@H](CCCNC(N)N)C(=O)N1)C(=O)N[C@@H](Cc1ccc(O)cc1)C(=O)NCC(=O)O` (H-[Orn(CH(NH2)2)]NCFESVAAL[Orn(CH(NH2)2)][Orn(CH(NH2)2)]CMYG-OH; disulfide 3-13), the IC50 (literature IC50, protein: Insulin-like growth factor IB(IGF-I), PDB entry 1pmx) was 7.2 µM (active).
As to `CC[C@@H]1C(=O)N(C)c2cnc(-n3ccnc3-c3ccccc3)nc2N1C1CC=CC1`, the IC50 (literature IC50, protein: Serine/threonine-protein kinase PLK2 (C83S, V87T, A119S, A216S, C259A, C291S, L335T mutation), PDB entry 4i6f) is 0.005 µM (active).
Regarding `CC[C@@H]1C(=O)N(C)c2cnc(-n3ccnc3-c3cscn3)nc2N1C1CCCC1`, the IC50 (literature IC50, protein: Serine/threonine-protein kinase PLK2 (C83S, V87T, A119S, A216S, C259A, C291S, L335T mutation), PDB entry 4i6h) is 0.005 µM (active).
`CC[C@H](C)C/C=C/C(=O)N[C@@H](Cc1cc(F)cc(F)c1)C(=O)N[C@@H]1C(=O)N2CCC[C@H]2C(=O)N2CC[C@H](C)C[C@H]2C(=O)N[C@@H](C)C(=O)N2CCC[C@H]2C(=O)O[C@@H]1C` (X1-[Phe(3,5-F2)]TP[Pip(4S-Me)]AP; ester 2-C): the IC50 (literature IC50, protein: ATP-dependent Clp protease proteolytic subunit 1 ClpP1, PDB entry 4u0g) was 5.1 µM (active).
For `Oc1ccc(-n2ccnc2)cc1`, the IC50 (literature IC50, protein: Polymerase PA, PDB entry 4m5r) is 1000 µM (active).
Consider `c1cc2nc(N[C@H]3CCCNC3)c3cc[nH]c3n2n1`, for which, for the setting “literature IC50, protein: MAP kinase-activated protein kinase 2, PDB entry 3wi6”, the IC50 is 4.7 µM (active).
Consider `O=C(O)c1ccc2occc2c1`, for which the IC50 (literature IC50, protein: Dengue virus 3 non-structural protein 5, PDB entry 4ctj) was 3120 µM (active).
Consider `N[C@@H](CCNC(=O)N1CCn2c(ccc2C(F)(F)F)C1)Cc1cc(F)c(F)cc1F`, for which the IC50 (literature IC50, protein: Dipeptidyl peptidase 4, DPP4, PDB entry 4j3j) is 0.031 µM (active).
`COc1ccc(Cl)cc1NCC(=O)NC1CCC(n2c(=O)[nH]c3ccccc32)CC1` (stereo not given): the IC50 (literature IC50, protein: Tankyrase-1, PDB entry 4k4e) was 0.024 µM (active).
For the compound `COc1nc2c(cc1-c1c(C)noc1C)ncc1[nH]c(=O)n(-c3ccccc3OC(F)(F)F)c12`, the IC50 (literature IC50, protein: BROMODOMAIN-CONTAINING PROTEIN 4, PDB entry 4bw4) was 0.63 µM (active).
As to `C/C(=N\O)c1ccc(O)cc1O`, the IC50 (literature IC50, protein: SERINE/THREONINE-PROTEIN KINASE CHK2, PDB entry 4bdb) was 85.6 µM (active).
Take `COc1ccc(C[C@H](NC(=O)[C@H](C)NC(=O)CN2CCOCC2)C(=O)N[C@@H](CC2CCCCC2)[C@@H](O)[C@H](C)CO)cc1`: the IC50 (literature IC50, protein: yCP, PDB entry 4qlq) was 0.0066 µM (active).
For the compound `COc1ccc(C[C@H](NC(=O)[C@@H](C)NC(=O)CN2CCOCC2)C(=O)N[C@@H](CC2CCCCC2)[C@@H](O)[C@H](C)CO)cc1`, the IC50 (literature IC50, protein: yCP, PDB entry 4qls) was 0.036 µM (active).
`O=C(COc1ccccc1[P+](O)(O)O)NC1CCCCC1`: the IC50 (literature IC50, protein: 14-3-3 protein sigma, PDB entry 4dht) was 15 µM (active).
In the case of `O=C(COc1ccccc1[P+](O)(O)O)NC1CCCC1`, the IC50 (literature IC50, protein: 14-3-3 protein sigma, PDB entry 4dhn) was 128 µM (active).
